Sfp inh: Sfp phosphopantetheinyl transferase inhibition; Q9F4F7; Biochemical Sfp PPTase activity, qHTS; Potency, µM, for the others: largest response in the series, negative = inhibition, usual class: inhibitors; 310,000 tested, 3.5% active; AID 1490;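 also: the enzyme is Sfp with the accession as filed and its product quenches rhodamine fluorescence; potency is read from the fitted curve at half-maximal effect; 0% = enzyme reaction without inhibitor and -100% = no enzyme wells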
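Fluorescence-quenching assay: 15 nM Sfp-PPTase preincubated 15 min at room temperature with compound, then 5 uM rhodamine-CoA and 12.5 uM BHQ-2-labelled YbbR peptide added. Fluorescence (ex 525/em 598 nm) read at start and after 30 min; difference gives rate.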
Tau fibril FP: tau fibrillization inhibition (FP); P10636; K18 P301L tau heparin fibrillization, Alexa594 FP, 6 h; Potency, µM (titrated, usually from 57.7 µM), for the others: at the top dose activity, negative = inhibition, hits mostly inhibitors; 280,000 tested, 0.39% active; AID 1468; also: potency is read from the fitted curve at half-maximal effect; nearly all actives have a fitted effect of over 55% in size
Target sequence (P10636 561-689 P618L limits assumed): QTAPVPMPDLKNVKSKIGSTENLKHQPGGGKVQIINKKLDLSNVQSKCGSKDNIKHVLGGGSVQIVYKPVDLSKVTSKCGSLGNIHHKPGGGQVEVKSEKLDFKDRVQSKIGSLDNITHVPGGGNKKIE
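Steps: dispense K18 P301L tau (15 uM plus 0.24 uM Alexa 594 tracer, final) in pH 7 sodium acetate; add compound; add heparin (20 uM final); incubate 6 hr, 37 C; add ThT (30 uM final); after 1 hr ambient, read FP.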
Coupling enz: inhibits coupling enzyme system, counter-screen for aldolase hits; coupling enzyme system counterscreen, AmpLite Red fluorescence; 290,000 tested, 0.67% active; activity change, negative = inhibition, % at 58.2 µM, hits read low; in the data active = activity change below about -30%
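Activity here indicates interference with the coupling reaction, not aldolase inhibition. Compounds at 57.5 uM final met coupling enzymes for 10 min at RT; substrate and AmpLite Red detection followed, with a 525/598 nm fluorescence read after 20 min.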
G9a inh: inhibitors of human histone lysine methyltransferase G9a; Q96KQ7; G9a H3K9 monomethylation, AlphaScreen, 2 h; Potency, µM (highest dose often 102 µM), without a hit: top-dose activity, negative = inhibition, actives largely listed as inhibitors; 350,000 tested, 8.8% active; also: potency is read from the fitted curve at half-maximal effect; nearly all actives have a fitted effect of over 75% in size
Target sequence (Q96KQ7 913-1193 limits assumed): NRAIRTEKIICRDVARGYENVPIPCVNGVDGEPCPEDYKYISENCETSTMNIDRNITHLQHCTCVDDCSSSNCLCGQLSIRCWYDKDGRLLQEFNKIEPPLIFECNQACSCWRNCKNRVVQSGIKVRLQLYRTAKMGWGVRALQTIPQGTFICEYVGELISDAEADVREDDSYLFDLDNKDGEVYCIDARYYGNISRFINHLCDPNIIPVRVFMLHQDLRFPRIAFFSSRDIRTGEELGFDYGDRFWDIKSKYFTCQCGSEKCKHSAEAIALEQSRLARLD
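Methyltransferase reactions run at room temperature for 2 h (20 nM enzyme, 500 nM biotin-H3K9 peptide, 20 uM SAM) after a 15 min compound preincubation; product detected by AlphaScreen beads and anti-H3K9me1 antibody.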
Tau fibril ThT: tau fibrillization inhibition (ThT binding); P10636; Potency, µM (top dose mostly 57.4 µM), for the others: top-dose activity, negative = inhibition, usual class: inhibitors; recombinant tau K18 P301L, heparin-induced fibrillization, ThT fluorescence; 270,000 tested, 2.1% active; AID 1460; also: potency is read from the fitted curve at half-maximal effect; nearly all actives have a fitted effect of over 55% in size
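Recombinant human tau K18 fragment […] carrying P301L, 15 uM unlabeled plus 0.24 uM Alexa 594-labeled, was fibrillized with 20 uM heparin in 100 mM sodium acetate pH 7 for 6 hr at 37 C; 30 uM ThT fluorescence read after 1 hr.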
Tau fluor cs: counter-screen for tau fibril formation inhibitors; tau K18 P301L (four-repeat tau fragment) Alexa594 fluorescence, heparin fibrillization; Potency, µM (titrated, usually from 57.7 µM), without a hit: at the highest dose activity change, negative = decrease; 280,000 tested, 0.93% active; AID 1463; also: potency is read from the fitted curve at half-maximal effect; nearly all actives have a fitted effect of over 55% in size
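Human K18 P301L tau (15 uM unlabeled plus 0.24 uM Alexa 594-labeled, final) in 100 mM sodium acetate pH 7 was mixed with compound and 20 uM heparin and incubated 6 hr at 37 C.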
Starred values were filed as active, the others as inactive; ? = inconclusive; · = no result shown; ! = a repeat was not active; [ ] = another dose, or the depositor's remark. Shown are actives, neighbours in structure and some others; about 11% of the full set was active somewhere. Unless noted, calls follow the shape of the dose curve; as a rule, active = well fitted curve in the direction sought with a large enough effect; inconclusive = small, poorly fitted or top-dose-only effect, or another doubt; inactive = no such curve, though single readings can be large; an effect the other way counts as inactive or inconclusive. Unless noted, % is scaled to controls: 0 for no effect and ±100 for the full control effect.

SMILES | Sfp inh | Tau fibril FP | Coupling enz | G9a inh | Tau fibril ThT | Tau fluor cs
COC(=O)CCc1c(C)[nH]c(=S)[nH]c1=O | 89µM* | -4% | -1 | ? | -2% | 0%
CC1CC(O)CC(C)(C)C1 (stereo not drawn) | 8% | · | · | 0%[12.7 µM] | · | ·
O=C(CN1C(=O)/C(=C2\SC(=S)N(C3CCS(=O)(=O)C3)C2=O)c2ccccc21)Nc1ccc(F)cc1 (stereo not drawn) | -24% | ? | 3 | 20µM* | · | ?
CC(C)Oc1ccc(CNC(=O)c2ccc3c(c2)N(C)C(=O)C2CCCCN32)cc1 (stereo not drawn) | · | 8% | · | -19%[59 µM] | -4% | -4%
Cc1ccc(C(C)C)c(OCC#CCN2CCOCC2)c1 | ? | · | -3 | 7.9µM* | · | ·
COc1cc2nc(N(CCN(C)C)C(=O)c3ccc4ccccc4c3)sc2cc1OC | -3% | · | -3 | 45µM* | · | ·
CCC(=O)N1c2ccccc2CC1C(=O)NCc1ccc(CC)cc1 (stereo not drawn) | · | 1% | · | -2%[12.7 µM] | -1% | -8%
Cc1nc2sccn2c(=O)c1S(=O)(=O)NCC(C)c1ccccc1 (stereo not drawn) | 6% | · | -4 | 3% | · | ·
O=CN/C=C/c1cc(O)ccc1O | 14µM* | ? | -18 | 1.4µM* | 25µM* | 28µM*[quencher]
COCCn1c(-c2ccccc2)nc2oc3cc(OC)ccc3c(=O)c2c1=O | 25% | 2% | 0 | 61%[59 µM] | -3% | -4%
N#CC(C#N)=Cc1ccc(OC(=O)c2ccccn2)cc1 | 45µM* | -3% | 1 | 2.5µM* | ? | -1%
COC(=O)C(NNc1ccccc1C)(NC(=O)c1ccc(F)cc1)C(F)(F)F (stereo not drawn) | 10% | -7% | -4 | 3.2µM* | ? | -17%
O=C(NCCCN1CCCC1=O)c1ccc2c(=O)n(Cc3ccco3)c(=S)[nH]c2c1 | 35µM* | -1% | 0 | 10µM* | -18% | -9%
Cc1[nH]n(-c2ccccc2)c(=O)c1N=Nc1c(O)cc(S(=O)(=O)N(C)C)c2ccccc12 | · | · | · | 3.5µM* | · | ·
N#Cc1c(N2CCCC2)ccc(Br)c1Cl | -8% | -10% | 5 | · | -15% | -19%
CCS(=O)(=O)c1nc(S(=O)(=O)c2ccc(Cl)cc2)c(NCc2ccccc2Cl)s1 | · | -12% | · | -3%[59 µM] | 17% | -21%
Cc1sc(N)nc1-c1ccc2c(c1)OCCO2 | 79µM* | · | 0 | 35µM* | · | ·
CCOc1ccc(CN(C(=O)c2cccs2)C2CCS(=O)(=O)C2)cc1 (stereo not drawn) | -3% | · | -1 | 9% | · | ·
CC(C)N(CC#CCC1(O)c2ccccc2-c2ccccc21)CCO | 50µM* | 0% | 1 | ? | -3% | -5%
O=C(Nc1nccs1)c1ccc(N2CCOCC2)c([N+](=O)[O-])c1 | 9% | · | · | ? | · | ·
CCc1cnc2c(c1SCc1cc(OC)cc(OC)c1)c(=O)n(C)c(=O)n2C | · | -5% | · | -24%[59 µM] | -14% | -14%
COc1ccccc1-c1noc(CCC(=O)Nc2ccc(C)cc2C)n1 | · | ? | · | ? | -8% | -11%
COC(=O)N1C(=O)[C@@](CC(C)C)(c2ccccc2)N1C(=O)OC | -9% | · | 0 | 50µM* | · | ·
CCOC(=O)c1ccc(NC(=O)C(CC)Sc2nc3ccncc3[nH]2)cc1 (stereo not drawn) | · | -3% | · | -21%[59 µM] | 9% | -13%
CC(C)(C)OC(=O)N1CCC(c2c(C(=O)NCCN3CCc4ccccc4C3)cnn2-c2ccc(F)cc2F)CC1 | · | -1% | · | ? | -7% | -11%
SMILES | Sfp inh | Tau fibril FP | Coupling enz | G9a inh | Tau fibril ThT | Tau fluor cs
Nc1ccc2c(c1)C(=O)N(CCCCCC(=O)O)C2 | 27% | 0% | 1 | 21%[59 µM] | -6% | -1%
CC(=O)c1ccc(NC(=O)c2cc(-c3ccc(C)s3)nc3ccccc23)cc1 | · | -6% | · | -3%[59 µM] | 10% | -18%
CN1CCN(c2nc(-c3ccc(N(C)C)cc3)nc3ccccc23)CC1 | 50µM* | 7% | -29 | · | ? | ?
CCOc1ccccc1C(=O)N(Cc1ccc(N(C)C)cc1)CC1CCCO1 (stereo not drawn) | · | -3% | · | ? | ? | -4%
CC(=O)OCC(NC(=O)C(C)NC(=O)OC(C)(C)C)C1OC(n2cc(F)c(=O)[nH]c2=O)C(OC(C)=O)C1OC(C)=O (stereo not drawn) | 21% | · | 2 | · | · | ·
O=C(Cc1nc2ccccc2[nH]1)c1ccc(Cl)cc1 | 16% | · | -6 | 4% | · | ·
Nc1nc(N)c(N=Nc2ccc(C(=O)O)cc2)c(N)n1 | -4% | 4% | -1 | ? | 14µM* | -10%
Cc1c(C(=O)NCc2ccc(F)cc2)oc2ccc(S(=O)(=O)N3CCCCC3)cc12 | · | -4% | · | -21%[59 µM] | 4% | -18%
COc1ccc(-n2c(COc3ccccc3)nnc2SCC(N)=O)cc1 | 7% | 4% | 6 | 45µM* | -15% | -7%
CS(=O)(=O)c1nc(S(=O)(=O)c2ccc(Cl)cc2)c(NCc2ccccn2)s1 | 8% | -9% | 2 | 40µM* | -6% | -13%
COc1ccccc1C1C(C(=O)c2cc3ccccc3o2)=C(O)C(=O)N1CCN1CCOCC1 (stereo not drawn) | -22% | -13% | -3 | 8.9µM* | ? | -16%
C=CCNC(=O)c1ccc2c(=O)n(CCCN3CCCC3=O)c(=S)[nH]c2c1 | 79µM* | 2% | -3 | ? | 0% | -1%
Cc1noc(C)c1COC(=O)c1ccc2c(c1)S(=O)(=O)c1ccccc1C2=O | 1% | 9% | 0 | 32µM* | -13% | ?
Cc1cc(C)nc(SCC(=O)Nc2ccc3c(c2)OCO3)n1 | -1% | · | 0 | · | · | ·
Cc1ccc(N(CCC#N)C(=O)COC(=O)c2cc(C)oc2C)cc1 | · | · | · | 3%[2.33 µM] | · | ·
CN1C(C(=O)Nc2ncccn2)=C(O)c2ccccc2S1(=O)=O | ? | · | 2 | 28µM* | · | ·
CC(Cc1c[nH]c2ccccc12)C(=O)O (stereo not drawn) | 5% | ? | 1 | 10µM* | -10% | -10%
O=C(CSc1nccn1Cc1ccc(Cl)cc1)Nc1ccc2c(c1)OCCO2 | · | 2% | · | ? | -5% | -22%
